Measured values reported in PubChem BioAssay AID1347417 (National Center for Advancing Translational Sciences (NCATS), 2020).
Hit rate of the full screen: of about 120,000 compounds, about 5,300 (4.4%) were called active. Roughly 22% stayed inconclusive and do not appear here. The list comes from a sample in which actives are over-represented; it also holds similar structures and randomly drawn compounds. Values without a mark were called inactive. Calls come from the whole dose curve; as a rule, active = well fitted inhibition curve with a large enough effect; inconclusive = small, poorly fitted or top-dose-only effect; inactive = no such curve, though single readings can be large or run the other way.

Test: qHTS Primary assay for Inhibitors of Plasmodium falciparum Dd2 growth in vitro; note: nearly all actives have a fitted effect of over 65% in size;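 for activity, negative = inhibition: plate controls were DMSO vehicle for no effect and reference drug for full effect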
Settings: P. falciparum Dd2 growth, SYBR Green, 72 h; series mostly up to 28.9 µM; activity, negative = inhibition: at the top concentration
Summary of the method: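 Infected erythrocytes (Dd2, 0.3% parasitemia, 2.5% hematocrit final) are added to compound in RPMI-1640/Albumax II medium, grown 72 h at 37C in low oxygen, then lysed with saponin/Triton-X containing SYBR Green and read by fluorescence.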
Potency is the fitted concentration of half-maximal effect.

| Structure (SMILES) | activity, negative = inhibition | Potency | outcome |
| --- | --- | --- | --- |
| COC1C(=O)N(CC2CC2)C12CCN(C(=O)NC1CCCCC1)CC2 (stereo unspecified) | -18.9% |  |  |
| COCCNS(=O)(=O)c1cc(-c2nn3c(C)nnc3c3ccccc23)ccc1C | -3.2% |  |  |
| CC(=O)N1Cc2ccccc2CC2(CCN(Cc3ccc(O)cc3)CC2)C1 | -15.7% |  |  |
| O=C(C1CC1)N1CCc2cc(Br)cc(S(=O)(=O)N3CCN(c4ccccc4F)CC3)c21 | 24% |  |  |
| C=CCNC(=O)N1CC[C@H]2CC(=O)N(c3ccccc3)CC[C@H]2C1 | -10.2% [at 44.1 µM] |  |  |
| COCCN1C(=O)[C@H]2CN(Cc3ccsc3)C[C@H]2C1=O | 16.4% |  |  |
| CN(Cc1cccnc1)c1nc2c(c(=O)[nH]1)CCN(Cc1cc(F)ccc1F)CC2 | 14.7% [at 5.79 µM] |  |  |
| O=C(Cn1cccc1-c1nc(-c2ccccc2)no1)Nc1ccccc1F |  | 3.98 µM (active) |  |
| COc1cccc(NC(=O)C(=O)NCC(c2ccc3c(c2)OCO3)N2CCN(C)CC2)c1 (stereo unspecified) |  | 7.94 µM (active) |  |
| COc1ccc(C2=NOC3(CCCN([S+](=O)([O-])c4ccccc4)C3)C2)cc1 (stereo unspecified) | 0.512% |  |  |
| COc1ccccc1C(=O)NCCn1cc(SCc2ccccc2Cl)c2ccccc21 |  | 3.98 µM (active) |  |
| N#Cc1cccc(C(=O)NC2CCN(c3cc(-c4ccc(Cl)cc4)[nH]n3)C2)c1 (stereo unspecified) | -18.8% |  |  |
| COc1ccccc1N1CCN(C(=O)c2ccccc2-c2ncc[nH]2)CC1=O | 5.23% |  |  |
| Cc1ncc2n1C(=O)N(C1CCN(C(=O)c3ccc(Cl)cc3)CC1)C2 | 14.4% |  |  |
| COc1ccc(-n2nc(C)c([C@@H]3C=C[C@@H](NC(=O)Nc4ccccc4)C3)c2C)cc1 |  | 10 µM (active) |  |
| Cc1ccc(Cl)cc1N1CCN(C(=O)c2cccn3c(=O)c4cc(Cl)ccc4nc23)CC1 | 8.94% |  |  |
| Cc1ccc(C(=O)N2CC[C@H](CO)[C@H](NC(=O)C3CC3)C2)cn1 | 22.4% |  |  |
| Clc1ccccc1C1(c2ccnc(NCCn3cccn3)n2)CCNCC1 | -4.47% |  |  |
| Cc1cccc(CN2CCc3ncc(C(=O)NCc4ccccc4)n3CC2)n1 | 9.88% [at 44.1 µM] |  |  |
| CCN(Cc1ccccc1)C(=O)CCS(=O)(=O)c1ccc2c(c1)oc(=O)n2C |  |  | inactive |
| O=C(Cc1ccsc1)N1CCC(c2n[nH]c(=O)n2Cc2ccc(F)cc2)CC1 | -19.7% |  |  |
| CCNC(=O)[C@@H]1C[C@H](N)CN1C(=O)[C@@H](C)c1ccc2cc(OC)ccc2c1 | -4.1% |  |  |

| Structure (SMILES) | activity, negative = inhibition | Potency | outcome |
| --- | --- | --- | --- |
| COc1ccc(-c2nc(C(C)C)nc3c2CCN(C(=O)Cc2ccccn2)CC3)cc1 | -16.1% |  |  |
| O=C1NCCOCCN(C(=O)Nc2ccccc2)[C@@H]2CCCC[C@H]12 | 40.6% |  |  |
| COc1ccc(Nc2ncc3c(n2)CCN(C(=O)OC(C)(C)C)C3)cc1 |  | 5.62 µM (active) |  |
| O=C1CCC(C(=O)NCc2ccc(-c3cnc4c(Oc5ccccc5)nccn34)cc2)N1 (stereo unspecified) | -8.65% [at 44.1 µM] |  |  |
| CCC1=Nc2cc(C(=O)NCC(C)c3ccccc3)ccc2Sc2ccc(C)cc21 (stereo unspecified) |  | 11.2 µM (active) |  |
| CCn1ncnc1C(C)NC1CCC2(CCNCC2)CC1 (stereo unspecified) |  |  | inactive |
| Cc1ccc(CNC(=O)c2ccc(OC3CCN(S(C)(=O)=O)CC3)c(Cl)c2)s1 |  |  | inactive |
| Cc1noc(C)c1C(=O)N1CC(N(Cc2cccnc2)CC(C)C)C1 | -2.89% |  |  |
| Cn1nccc1CN1CC(Oc2ccc(F)c(F)c2)C1 |  |  | inactive [at 44.1 µM] |
| Cc1cn2nc(C(=O)N3CCC(NC(=O)CCc4ccccc4)CC3)cc2c(=O)[nH]1 |  | 14.1 µM (active) |  |
| O=C(CCc1cccnc1)N1CCc2c(n(CCOc3ccccc3)n(-c3ccccc3)c2=O)C1 | 9.6% |  |  |
| C[C@@]1(O)CCN(Cc2cc(=O)n3[nH]cnc3n2)C[C@@H]1O | 8.29% |  |  |
| O=C1[C@H]2CN(Cc3ccccc3F)C[C@H]2C(=O)N1CCN1CCc2ccccc2C1 |  | 5.01 µM (active) |  |
| Cc1cc(OC2CN([S+](=O)([O-])c3ccccc3)C2)ccc1F | -9.59% [at 44.1 µM] |  |  |
| CC(=O)N[C@@H]1Cc2ccccc2[C@H]1n1ccnc1-c1cc2n(n1)CCNC2 | -0.272% |  |  |
| COc1ccc(-c2cc(N3CCC(NC(=O)c4ccoc4)CC3)n[nH]2)cc1 |  | 0.794 µM (active) |  |
| O=C(NC1CC(=O)N(CCc2cccc(Cl)c2)C1)c1ccsc1 (stereo unspecified) |  |  | inactive |
| CCOC(=O)c1c(NC(=O)/C=C/c2ccc(OC)cc2)sc2c1CCC(C)C2 (stereo unspecified) | 38.9% |  |  |
| O=C(NCc1ccc(F)cc1)c1nc(-c2ccccc2)c2ccccn12 |  | 11.2 µM (active) |  |
| O=C(Cn1nc(-c2ccccc2)n(CCc2ccccc2)c1=O)NC1CC1 |  |  | inactive |
| CCCN(CC1CCOC1)S(=O)(=O)c1ccc2c(c1)CCCC2 (stereo unspecified) | 7.48% [at 5.79 µM] |  |  |
| O=C(Nc1ccccc1)[C@H]1CN2CCC1C[C@@H]2Cn1cc(CO)nn1 (stereo partly specified) |  |  | inactive [at 44.1 µM] |

| Structure (SMILES) | activity, negative = inhibition | Potency | outcome |
| --- | --- | --- | --- |
| O=C(c1ccncc1)N1CCC(C2CCN(Cc3cccc(F)c3F)CC2)C1 (stereo unspecified) | 0.365% |  |  |
| COC(=O)c1ccc(NC(=O)c2cccc3c2C(=O)N(C2CCCCC2)C3)cc1 | 16.6% |  |  |
| Cc1nn(CC(=O)O)c(=O)c2nc(C(C)C)sc12 | 37% |  |  |
| C[C@H](O)c1onc(-c2ccc(F)cc2)c1C(=O)N1CCC1 | -2.21% [at 44.1 µM] |  |  |
| O=C(Cc1ccc(Oc2ccccc2)cc1)N1CC(COc2ccccc2)C2(C1)CN(C(=O)c1cn[nH]c1)C2 (stereo unspecified) | -2.51% |  |  |
| CNC(=O)CCC[C@H]1NC[C@@H]2CCCN3CCC[C@H]1[C@H]23 | 5.79% |  |  |
| O=C(c1ccoc1)N1CCC(N2CC3CC(C2)[C@H]2CCCC(=O)N2C3)CC1 (stereo partly specified) | -7.89% |  |  |
| COCCNC(=O)[C@@H]1C[C@@H](O)CN1C1CCN(C(=O)CCc2ccccc2)CC1 | 21.1% |  |  |
| CCCn1c2ccccc2c2cnn(CC(=O)N(C)c3ccccc3CC)c(=O)c21 | -15% |  |  |
| O=C1CC(NCc2ccoc2)CN1CCc1cccc(Cl)c1 (stereo unspecified) |  | 10 µM (active) |  |
| O=C(NC[C@H]1OC[C@@H](NC2CCOCC2)[C@@H]1O)C1CCCC1 |  |  | inactive [at 44.1 µM] |
| CCc1nc(-c2cc(S(=O)(=O)N3CCN(c4ccc(OC)cc4)CC3)ccc2OC)no1 | -2.1% |  |  |
| Cc1c(Cl)cccc1NC(=O)CCS(=O)(=O)c1ccc2c(c1)oc(=O)n2C |  | 3.16 µM (active) |  |
| Cc1ccc(-n2c(=O)c3cccnc3n2CC(=O)NCc2ccc(F)cc2)cc1C | -19.7% |  |  |
| Cc1ccc(C)c(N2CCN(C(=O)Cc3c(C(=O)O)c(C)cn3C)CC2)c1 | 4.31% |  |  |
| CSc1oc(-c2cccs2)nc1S(=O)(=O)c1ccc(Br)cc1 | 6.08% |  |  |
| Cc1ccc(Nc2nnc(-c3ccc(C)c(S(=O)(=O)N4CCCCC4)c3)c3ccccc23)cc1 | -8.84% |  |  |
| CCN(CCCNC(=O)Cn1ncc2c3ccccc3n(C)c2c1=O)Cc1ccccc1 | -10.1% |  |  |
| COc1ccc(-c2cc([C@H]3CN4CC[C@H]3C[C@@H]4COC(=O)NC(C)C)nc(C)n2)cc1 |  |  | inactive [at 44.1 µM] |
| COC(=O)c1cc(NC(=O)CCS(=O)(=O)c2cc(Br)cc3c2N(C(=O)C2CC2)CC3)cc(C(=O)OC)c1 | 9.63% |  |  |
| CN(Cc1nc2ccsc2c(=O)[nH]1)C(=O)C1NCCc2[nH]cnc21 (stereo unspecified) |  |  | inactive |
| COCCCNC(=O)c1cc(C2CC2)nc2onc(C3CCCN3)c12 (stereo unspecified) | -11.5% |  |  |
